# Measured values from the supplement of paper PMC6411743.
# ± gives the standard deviation of the averaged measurements. About 5,400 targets were measured; listed, in parts, are those with the largest changes and a random draw of the rest.
# Molecular target: T1, UniProt Q8TD55|Q8TD55-2
# T1 sequence (whole entry): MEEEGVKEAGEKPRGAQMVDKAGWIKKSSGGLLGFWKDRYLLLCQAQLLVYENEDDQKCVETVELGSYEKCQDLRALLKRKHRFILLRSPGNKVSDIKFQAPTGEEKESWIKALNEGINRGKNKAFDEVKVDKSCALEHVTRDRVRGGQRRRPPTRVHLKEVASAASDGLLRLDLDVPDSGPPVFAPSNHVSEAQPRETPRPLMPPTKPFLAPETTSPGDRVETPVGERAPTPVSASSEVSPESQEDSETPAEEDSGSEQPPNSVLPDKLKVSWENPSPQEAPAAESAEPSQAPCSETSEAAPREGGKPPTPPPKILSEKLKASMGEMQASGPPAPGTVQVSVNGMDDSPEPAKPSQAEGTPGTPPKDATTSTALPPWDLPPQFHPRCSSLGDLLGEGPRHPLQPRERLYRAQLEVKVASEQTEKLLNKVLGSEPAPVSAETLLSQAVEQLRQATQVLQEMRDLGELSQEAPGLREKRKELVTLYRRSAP
# Assay: NP40-soluble protein abundance relative to vehicle (solubility fold change) (ratio); higher = more soluble protein in presence of GTP
# Description: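 Solubility proteome profiling in Jurkat crude lysate. Lysate was treated with Mg-GTP (0.1-10 mM) for 10 min at room temperature and 3 min at 37 °C, then solubilised with 0.8% NP40 and benzonase, followed by ultracentrifugation. Proteins were quantified by TMT10 LC-MS/MS; the value is the NP40-soluble abundance relative to the NP40-processed vehicle, from 3 independent experiments.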
smiles,measurement,setting,value
Nc1nc2c(ncn2[C@@H]2O[C@H](COP(=O)(O)OP(=O)(O)OP(=O)(O)O)[C@@H](O)[C@H]2O)c(=O)[nH]1 [guanosine triphosphate],NP40-soluble protein abundance,concentration: 0.1mM,1.07 ± 0.12
same,NP40-soluble protein abundance,concentration: 0.5mM,0.933 ± 0.0094
same,NP40-soluble protein abundance,concentration: 1mM,1.12 ± 0.072
same,NP40-soluble protein abundance,concentration: 2mM,0.933 ± 0.018
same,NP40-soluble protein abundance,concentration: 4mM,0.96 ± 0.072
same,NP40-soluble protein abundance,concentration: 6mM,0.918 ± 0.046
same,NP40-soluble protein abundance,concentration: 8mM,0.943 ± 0.13
same,NP40-soluble protein abundance,concentration: 10mM,1.03 ± 0.097
